Experimental data reported in PubChem BioAssay.
The source made the active and inactive calls.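 Rule for the calls, unless noted: active = inhibition of the reporter signal at or above 50%; inactive = inhibition below 50%.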

Experiment: inhibitors of Sendai virus-induced IRF3 signaling, primary screen, TLR/RLR signaling modifier project, cell-based, Sendai virus stimulus, luciferase, 10K MLSCN set (AID 602276;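 active = inhibition at or above 50% at 10 µM; inactive = inhibition below 50%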;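 note: firefly luciferase from ISG56 promoter only with Renilla not read in this screen; 0% = Sendai virus plus DMSO and 100% = medium plus DMSO without virus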)
Conditions: HEK293 RL24 IRF3 luciferase reporter, at 10 µM, stronger effect = higher value

inhibition, inactive:
CCCCn1c(=O)[nH]c(=O)c2c1nc(-c1ccncc1)n2CCOC 0.301%
O=C(NCCC1=CCCCC1)c1cc2c(s1)CS(=O)(=O)C2 -7.34%
COc1ccc(N2C(=O)CC(N3CCN(c4ccccc4F)CC3)C2=O)cc1 (stereo not given) 6.58%
CCCN1CC23C=CC(O2)C(C(=O)O)C3C1=O (stereo not given) 6.27%
CCN(CCCNC(=O)COc1cc(=O)n(CC)c2ccccc12)c1ccccc1 5.07%
CN(CC(=O)N1CCCc2c1c(=O)oc1ccc(O)cc21)Cc1ccccc1 11.5%
COc1ccc2[nH]c(=O)c(CNC3CCCCC3)cc2c1 6.87%
CC(=O)N1CCN=C1SCc1c(F)cccc1Cl -11.7%
CN(CCCNC(=O)c1cn(C)c2ccc(S(=O)(=O)N(C)C)cc2c1=O)c1ccccc1 15.4%
Cc1nc2ccc(S(=O)(=O)NCC(=O)N3CCCCC3)cc2s1 -10.6%
O=C1CC(C(=O)Nc2ccc(Br)cc2)C2(CCCC2)O1 (stereo not given) 16.6%
CCN(C(=O)c1cc(Cl)ccc1OC)c1ccccc1 14.3%
Fc1cccc(Nc2cc(-n3cccn3)ncn2)c1 -32.7%
O=C(COc1ccccc1F)NC1CC1 -0.955%
CC(=O)c1ccc(NC2OC(C)C(O)C(O)C2O)cc1 (stereo not given) -11.5%
COc1ccc(N2CCN(C(c3cccs3)c3nnnn3C3CCCC3)CC2)cc1 (stereo not given) 1.77%
C=CCOc1nc2c(c(=O)n(C)c(=O)n2C)n1C 6.05%
COc1ccccc1NC(=O)c1ccc(COc2ccccc2OC)o1 12.4%
CCOc1ccc(N(CC(=O)NCc2cccc(OC)c2)S(=O)(=O)c2c(C)noc2C)cc1 -5.75%
CCCCN(C)C(=O)c1ccc(CS(=O)(=O)c2ccccc2C)o1 7.73%
CC(C)Cc1nc(S(=O)(=O)c2ccc(Cl)cc2)c(N2CCOCC2)o1 13.7%
O=C(Cn1nnc(-c2ccc(CN3CCOCC3)cc2)n1)NC1CCCCC1 14%
CC(=O)Nc1nc(=S)ss1 10.3%
O=C(NCc1cccnc1)c1ccc2c(c1)OCO2 -28.8%
O=C1C(c2ccncc2)=C(O)c2ccccc21 4.51%

Experiment: inhibitors of poly I:C-induced TLR3 signaling, primary screen, cell-based, poly I:C stimulus, luciferase, 10K MLSCN set (AID 602277)
Conditions: HEK293-TLR3 RL24 IRF3 luciferase reporter, at 10 µM, stronger effect = higher value

inhibition, inactive:
O=C(NC1CCCc2ccccc21)C1CCN(c2nnc(-n3cccc3)s2)CC1 (stereo not given) 18.7%
c1ccc(Oc2ccc(-n3cnnn3)cc2)cc1 0.336%
COc1ccc(C)cc1NC(=O)CN(Cc1nnc(-c2ccc(Cl)cc2)o1)C1CCCC1 -33.6%
O=C(NCCN1C(=O)C2C3C=CC(C3)C2C1=O)N1CCCCC1 (stereo not given) 20.6%
CCOc1ccc(N2CC(C(=O)Nc3cccc(C)c3C)CC2=O)cc1 (stereo not given) 8.88%
CCOC(=O)c1c(C)[nH]c(C(=O)Cn2c(=O)oc3ccccc32)c1C -12.4%
COc1cccc(-n2ccnc2SCC(=O)N2CCc3ccccc32)c1 -5.47%
Cc1[nH]c2ccccc2c1Cc1nnc(SCC(=O)NCc2ccco2)o1 -28.3%
CCN(CC)CCCNC(=O)c1cn(C)c2ccc(S(=O)(=O)N(C)C)cc2c1=O 33.2%
CC(=O)NCC(=O)N(Cc1ccco1)C1(C(=O)NC2CCCCC2)CCCCC1 19.2%
COc1ccc(NC(=O)C2CCCN(S(=O)(=O)c3cccc4cccnc34)C2)cc1OC (stereo not given) 24.7%
O=c1[nH]c(CN2CCN(Cc3ccccc3)CC2)nc2sc3c(c12)CCC3 17.7%
O=C(CC1CCS(=O)(=O)C1)Nc1ccc[nH]c1=O (stereo not given) 8.75%
CCOC(=O)N1CCN(C(=O)CSc2nnc(COc3ccccc3)o2)CC1 10.1%
CC(C)OC(=O)CSc1nnc(-c2ccc(C(C)(C)C)cc2)n1N 14%
CCCCn1c(=O)[nH]c(=O)c2c1nc(-c1ccncc1)n2CCOC 33.4%
O=C(NCCC1=CCCCC1)c1cc2c(s1)CS(=O)(=O)C2 -9.88%
COc1ccc(N2C(=O)CC(N3CCN(c4ccccc4F)CC3)C2=O)cc1 (stereo not given) 10.1%
CCCN1CC23C=CC(O2)C(C(=O)O)C3C1=O (stereo not given) 15.9%
CCN(CCCNC(=O)COc1cc(=O)n(CC)c2ccccc12)c1ccccc1 7.25%
CN(CC(=O)N1CCCc2c1c(=O)oc1ccc(O)cc21)Cc1ccccc1 27.4%
COc1ccc2[nH]c(=O)c(CNC3CCCCC3)cc2c1 29%
CC(=O)N1CCN=C1SCc1c(F)cccc1Cl 4.78%
CN(CCCNC(=O)c1cn(C)c2ccc(S(=O)(=O)N(C)C)cc2c1=O)c1ccccc1 7.91%
Cc1nc2ccc(S(=O)(=O)NCC(=O)N3CCCCC3)cc2s1 -1.82%
O=C1CC(C(=O)Nc2ccc(Br)cc2)C2(CCCC2)O1 (stereo not given) 11.8%
CCN(C(=O)c1cc(Cl)ccc1OC)c1ccccc1 48.8%
Fc1cccc(Nc2cc(-n3cccn3)ncn2)c1 -66.1%
O=C(COc1ccccc1F)NC1CC1 11%
CC(=O)c1ccc(NC2OC(C)C(O)C(O)C2O)cc1 (stereo not given) -11.5%
COc1ccc(N2CCN(C(c3cccs3)c3nnnn3C3CCCC3)CC2)cc1 (stereo not given) 11.1%
C=CCOc1nc2c(c(=O)n(C)c(=O)n2C)n1C 34.1%
COc1ccccc1NC(=O)c1ccc(COc2ccccc2OC)o1 4.47%
CCOc1ccc(N(CC(=O)NCc2cccc(OC)c2)S(=O)(=O)c2c(C)noc2C)cc1 -5.65%
CCCCN(C)C(=O)c1ccc(CS(=O)(=O)c2ccccc2C)o1 13.7%
CC(C)Cc1nc(S(=O)(=O)c2ccc(Cl)cc2)c(N2CCOCC2)o1 12.7%
O=C(Cn1nnc(-c2ccc(CN3CCOCC3)cc2)n1)NC1CCCCC1 9.43%
CC(=O)Nc1nc(=S)ss1 14.9%
O=C(NCc1cccnc1)c1ccc2c(c1)OCO2 -20%
O=C1C(c2ccncc2)=C(O)c2ccccc21 -0.387%
